Consider 1 compound from PubChem BioAssay AID651911 (Vanderbilt Specialized Chemistry Center, 2012).

The target of this test is Histone deacetylase 11 (Homo sapiens) (UniProt Q96DB2). In words: inhibitors of recombinant human HDAC11 – biochemical, selectivity assay for E-cadherin restoration project, profiling panel (AID 651911).

Calls of active or inactive are those of the source. No rule for the calls is given here.

Sequence of Histone deacetylase 11 (Homo sapiens) (Q96DB2 whole entry, looked up): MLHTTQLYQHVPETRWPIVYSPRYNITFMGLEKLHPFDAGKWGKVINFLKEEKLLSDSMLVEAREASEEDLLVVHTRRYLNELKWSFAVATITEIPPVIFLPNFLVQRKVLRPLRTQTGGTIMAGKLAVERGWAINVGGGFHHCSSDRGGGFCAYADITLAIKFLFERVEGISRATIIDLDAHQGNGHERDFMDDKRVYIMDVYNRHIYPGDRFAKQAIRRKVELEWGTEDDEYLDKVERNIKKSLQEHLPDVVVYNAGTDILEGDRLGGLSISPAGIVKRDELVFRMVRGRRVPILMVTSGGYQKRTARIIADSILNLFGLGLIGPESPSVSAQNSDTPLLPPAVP

Take `O=C(NCCCNC(=O)c1ccc[nH]c1=O)c1cc(-c2ccccc2)on1`: the outcome was inactive.
